# A selection: hits, their analogues and other compounds. The true share with any hit is near 6%.
# PLK1 PBD inh – qHTS for Inhibitors of PLK1-PDB (polo-like kinase 1 - polo-box domain): Primary Screen. Serine/threonine-protein kinase PLK1 (Homo sapiens), P53350. Potency, µM, for the others: max response, negative = inhibition, actives largely listed as inhibitors. 360,000 tested, 2.8% active. Plk1 PBD binding of FITC phosphopeptide, fluorescence polarization; further: potency means the concentration at half of the fitted maximal effect; series mostly up to about 57 µM; on the % scale 0 is the no-effect control and ±100 the full control effect; nearly all actives have a fitted effect of over 65% in size
# Target sequence (P53350 whole entry, looked up, the tested form may be a part): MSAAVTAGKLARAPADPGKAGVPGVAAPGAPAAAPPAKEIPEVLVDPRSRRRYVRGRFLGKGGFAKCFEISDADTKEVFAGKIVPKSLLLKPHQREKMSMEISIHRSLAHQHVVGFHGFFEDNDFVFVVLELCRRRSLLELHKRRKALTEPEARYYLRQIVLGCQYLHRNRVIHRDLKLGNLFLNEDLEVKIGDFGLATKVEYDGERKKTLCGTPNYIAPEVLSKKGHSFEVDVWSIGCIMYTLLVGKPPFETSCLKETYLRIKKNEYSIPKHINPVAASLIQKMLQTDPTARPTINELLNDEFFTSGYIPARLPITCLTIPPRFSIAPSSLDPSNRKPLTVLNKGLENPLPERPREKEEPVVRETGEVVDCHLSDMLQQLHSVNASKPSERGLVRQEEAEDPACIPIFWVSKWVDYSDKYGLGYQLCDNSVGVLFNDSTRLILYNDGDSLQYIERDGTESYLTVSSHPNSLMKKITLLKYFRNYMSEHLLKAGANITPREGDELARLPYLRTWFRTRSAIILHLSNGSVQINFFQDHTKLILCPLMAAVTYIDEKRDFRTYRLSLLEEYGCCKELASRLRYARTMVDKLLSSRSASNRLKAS
# Tau fluor cs – Counterscreen qHTS for Inhibitors of Tau Fibril Formation, Fluorescence Polarization; tau K18 P301L Alexa594 fluorescence, heparin fibrillization; AID 1463, 2008; 280,000 tested, 0.93% active; Potency, µM (titrated, usually from 57.7 µM), for inactives: at the top dose activity change, negative = decrease; further: potency means the concentration at half of the fitted maximal effect; on the % scale 0 is the no-effect control and ±100 the full control effect; nearly all actives have a fitted effect of over 55% in size
#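 Human tau K18 P301L (15 uM unlabeled, 0.24 uM Alexa 594-labeled) in 100 mM sodium acetate pH 7 with 20 uM heparin, 6 hr at 37 C. ThT 30 uM added, 1 hr ambient; Alexa 594 FP and total fluorescence read at 555/632 nm.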
# Tau FP inhib – qHTS for Inhibitors of Tau Fibril Formation, Fluorescence Polarization | AID 1468, 2008 | Microtubule-associated protein tau (Homo sapiens), P10636 | Potency, µM (highest dose often 57.7 µM), for inactives: at the top dose activity, negative = inhibition, most hits filed as inhibitors | K18 P301L tau heparin fibrillization, Alexa594 FP, 6 h | 280,000 tested, 0.39% active; further: potency means the concentration at half of the fitted maximal effect; on the % scale 0 is the no-effect control and ±100 the full control effect; nearly all actives have a fitted effect of over 55% in size
# Target sequence (P10636 561-689 P618L limits assumed): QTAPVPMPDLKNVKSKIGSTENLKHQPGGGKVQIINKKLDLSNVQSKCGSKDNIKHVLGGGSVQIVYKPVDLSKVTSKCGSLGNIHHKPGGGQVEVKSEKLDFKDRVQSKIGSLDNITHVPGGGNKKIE
#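 Heparin (20 uM) drove fibril formation of recombinant tau K18 P301L, 15 uM unlabeled with 0.24 uM Alexa 594 label, for 6 hr at 37 C in 100 mM sodium acetate pH 7. Fluorescence polarization (555/632 nm) read 1 hr after 30 uM ThT.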
# VDR inhibitor – Inhibitors of the vitamin D receptor (VDR): qHTS; AID 504847, 2011; VDR-SRC2-3 peptide fluorescence polarization, 2 h; Potency, µM, without a hit: max response, negative = inhibition, most hits filed as inhibitors; Vitamin D3 receptor (Homo sapiens), P11473; 400,000 tested, 0.93% active; further: potency means the concentration at half of the fitted maximal effect; on the % scale 0 is the no-effect control and ±100 the full control effect
#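 The screen uses fluorescence polarization to detect compounds that interfere with recruitment of the SRC2-3 coactivator peptide to VDR; plates are read after 2 h at room temperature.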
# Tau fibril ThT – qHTS for Inhibitors of Tau Fibril Formation, Thioflavin T Binding. Microtubule-associated protein tau (Homo sapiens), P10636. recombinant tau K18 P301L, heparin-induced fibrillization, ThT fluorescence. Potency, µM (top dose mostly 57.4 µM), for the others: at the highest dose activity, negative = inhibition, actives largely listed as inhibitors. 270,000 tested, 2.1% active. AID 1460, 2008; further: potency means the concentration at half of the fitted maximal effect; on the % scale 0 is the no-effect control and ±100 the full control effect; nearly all actives have a fitted effect of over 55% in size
#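 ThT emission at 510 nm, taken 1 hr after adding 30 uM dye, quantifies aggregates formed when 20 uM heparin acts on human tau K18 P301L for 6 hr at 37 C.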
# Sfp inh – qHTS Assay for Inhibitors of Bacillus subtilis Sfp phosphopantetheinyl transferase (PPTase). 4'-phosphopantetheinyl transferase ffp (Bacillus subtilis), Q9F4F7. AID 1490, 2009. Biochemical Sfp PPTase activity, qHTS. Potency, µM, for inactives: largest response in the series, negative = inhibition, usual class: inhibitors. 310,000 tested, 3.5% active;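 further: the enzyme is Sfp with the accession as filed and its product quenches rhodamine fluorescence; potency means the concentration at half of the fitted maximal effect; 0% = enzyme reaction without inhibitor and -100% = no enzyme wells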
#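 Fluorescence-quenching assay: 15 nM Sfp-PPTase preincubated 15 min at room temperature with compound, then 5 uM rhodamine-CoA and 12.5 uM BHQ-2-labelled YbbR peptide added. Fluorescence (ex 525/em 598 nm) read at start and after 30 min; difference gives rate.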
# Sfp inh conf – Confirmation qHTS Assay for Inhibitors of Bacillus subtilis Sfp phosphopantetheinyl transferase (PPTase). shares compounds with Sfp inh. Sfp PPTase enzymatic assay, qHTS titration. Potency, µM (titrated, usually from 114 µM), without a hit: at the highest dose activity change, negative = inhibition, actives largely listed as inhibitors. 380 tested, 79% active. AID 2701, 2010;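 further: potency means the concentration at half of the fitted maximal effect; plate controls were uninhibited Sfp reaction for no effect and no enzyme control for full effect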
# Sfp gel assay – Gel-Based Assay for Inhibitors of Bacillus subtilis Sfp phosphopantetheinyl transferase (PPTase) | shares compounds with Sfp inh | Potency, µM, most hits filed as inhibitors | 210 tested, 20% active | purified Sfp, gel-based phosphopantetheinylation read-out;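 active means potency below 100 µM; inconclusive means dose-dependent response but potency above 100 µM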;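 further: band intensities scaled against SCH202676 control wells before curve fitting; potency is an IC50 for inhibitors of Sfp transfer activity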
# VDR inh confirm – qHTS for Inhibitors of the vitamin D receptor (VDR): Hit Validation in Primary Screen; AID 602199, 2012; Potency, µM, hits mostly inhibitors; VDR-coactivator inhibition assay, qHTS confirmation; shares compounds with VDR inhibitor; 840 tested, 89% active; further: potency means the concentration at half of the fitted maximal effect
# VDR FP – qHTS for Inhibitors of the vitamin D receptor (VDR): Hit Validation using a Fluorescein Assay; Potency, µM (series often up to 57.1 µM), without a hit: at the top dose activity change, negative = inhibition, hits mostly inhibitors; VDR-coactivator binding, fluorescein fluorescence polarization; 840 tested, 48% active; shares compounds with VDR inhibitor; further: potency means the concentration at half of the fitted maximal effect
# VDR bla – qHTS for Inhibitors of the vitamin D receptor (VDR): Hit Validation using a Beta-Lactamase Assay; VDR beta-lactamase reporter cells, FRET ratio; cells co-treated with VDR agonist LG190178; shares compounds with VDR inhibitor; AID 602202, 2012; 840 tested, 23% active; Potency, µM (series often up to 46.1 µM), for the others: at the highest dose activity change, negative = inhibition, actives largely listed as inhibitors; further: potency means the concentration at half of the fitted maximal effect; on the % scale 0 is the no-effect control and ±100 the full control effect
# VDR cytotox – qHTS for Inhibitors of the vitamin D receptor (VDR): Hit Validation using a Cytotoxicity Assay | cytotoxicity counter-screen, cell viability, qHTS | 840 tested, 18% active | Potency, µM (highest dose often 48.3 µM), without a hit: at the highest dose activity change, negative = cytotoxicity, actives largely listed as cytotoxic | shares compounds with VDR inhibitor | AID 602204, 2012;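 further: potency means the concentration at half of the fitted maximal effect; plate controls were DMSO for no effect and high-concentration cycloheximide for full effect; nearly all actives have a fitted effect of over 75% in size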
# TbPYK inh – qHTS of Trypanosoma Brucei Inhibitors: Confirmatory Assay for Cherry-picked Compounds; shares compounds with PLK1 PBD inh; recombinant TbPYK, Kinase-Glo ATP luminescence; Potency, µM (series often up to 76.9 µM), inactives show at the highest dose activity change, negative = inhibition, usual class: inhibitors; 890 tested, 67% active; AID 720569, 2013; further: potency means the concentration at half of the fitted maximal effect; on the % scale 0 is the no-effect control and ±100 the full control effect; nearly all actives have a fitted effect of over 70% in size
# TbPYK ADP-Glo – qHTS of Trypanosoma Brucei Inhibitors: Orthogonal Assay for Cherry-picked Compounds; shares compounds with PLK1 PBD inh; recombinant TbPYK, ADP-Glo luminescence, 60 min; Potency, µM (titrated, usually from 76.9 µM), without a hit: at the top dose activity change, negative = inhibition, usual class: inhibitors; 890 tested, 62% active; AID 720584, 2013; further: potency means the concentration at half of the fitted maximal effect; on the % scale 0 is the no-effect control and ±100 the full control effect; nearly all actives have a fitted effect of over 75% in size
# * marks the source's active call; other numbers are inactive results; i = inactive; u = inconclusive; x = no result given; [ ] = dose if it differs, or a comment. Unless noted, the call rests on the fitted dose curve; in most records, active means well fitted curve in the direction sought with a large enough effect; inconclusive means small, poorly fitted or top-dose-only effect, or another doubt; inactive means no such curve, though single readings can be large; an effect the other way counts as inactive or inconclusive.
SMILES,PLK1 PBD inh,Tau fluor cs,Tau FP inhib,VDR inhibitor,Tau fibril ThT,Sfp inh,Sfp inh conf,Sfp gel assay,VDR inh confirm,VDR FP,VDR bla,VDR cytotox,others
CN1CCN(C(=S)C(=O)Nc2ccc(Br)cc2)CC1,2.4µM*,-20%,u,u,u,1.3µM*,6.6µM*,x,4*,3.5µM*,-3%,-15%,
COc1ccc(NC(=O)COC(=O)C(NC(=O)c2ccc(C)cc2)C(C)C)cn1 (stereo not given),-3%,x,x,-17%,x,x,x,x,x,x,x,x,
NC(=S)c1ccc[n+]([C@@H]2O[C@@H](COP(=O)([O-])OP(=O)(O)OC[C@H]3O[C@@H](n4cnc5c(N)ncnc54)[C@H](OP(=O)(O)O)[C@@H]3O)C(O)C2O)c1 (stereo not given in full),x,x,x,1%,x,x,x,x,x,x,x,x,
CC1Cc2cc(S(=O)(=O)NCc3ccc(N(C)C)cc3)ccc2N1C(=O)C1CCC1 (stereo not given),x,-20%,5%,-5%,-12%,x,x,x,x,x,x,x,
NC(=O)c1c(NC(=O)c2ccc(S(=O)(=O)N3CCOCC3)cc2)sc2c1CCCCC2,-13%,-20%,u,-13%,-12%,u,x,x,x,x,x,x,
CCN(CC)C(=O)c1sc2c(c1C)c(=O)n(-c1ccc(C)c(C)c1)c(=O)n2Cc1cc(=O)n2ccccc2n1,x,-5%,-6%,8%,2%,x,x,x,x,x,x,x,
Cc1sc(NC(=O)c2ccccc2)c(C(=O)c2ccccc2)c1C,6.7µM*,-22%,-6%,56µM*,u,13µM*,13µM*,x,19*,8.9µM*,23%,20%,
Cc1cccc2cc3c(nc12)SC(=NCC1CCCO1)N(Cc1ccco1)C3 (stereo not given),24µM*,-25%,5%,u,u,3.5µM*,6.6µM*,6.2µM*,14*,6.3µM*,21µM*,u,TbPYK inh=u;TbPYK ADP-Glo=32µM*
N#C/C(=C/c1ccc(N2CCOCC2)o1)c1ccc(Cl)cc1,6%,u,u,u,16µM*,0.71µM*,13µM*,x,x,x,x,x,TbPYK inh=u;TbPYK ADP-Glo=35µM*
COc1ccc(OC)c(NC(=O)c2nc(S(=O)(=O)Cc3ccccc3)ncc2Cl)c1,u,x,x,10µM*,x,-5%,x,x,12*,u,8.2µM*,8.2µM*,
Nc1ccccc1Sc1nc2ccccc2[nH]1,13µM*,28µM*[quencher],u,20µM*,28µM*,7.9µM*,37µM*,x,21*,14µM*,6%,7%,
COc1ccc(C(=O)/C=C/C(=O)N(CC(=O)NC2CCCCC2)Cc2cccs2)c(O)c1,6.7µM*,-10%,-8%,45µM*,u,3.2µM*,3.3µM*,2.1µM*,15*,u,7.3µM*,15µM*,TbPYK inh=4.5µM*;TbPYK ADP-Glo=14µM*
CNc1ccc(Br)cc(C(=O)/C=C/c2cccc(Cl)c2Cl)c1=O,u,u,u,u,7.1µM*,22µM*,x,x,8.9*,-22%,23µM*,-26%,
CC(C)COc1ccccc1C1CC(=O)Nc2cc3c(cc21)OCO3 (stereo not given),x,-20%,5%,-9%,-14%,x,x,x,x,x,x,x,
CCOC(=O)[C@]12CCC=C1N(CCC1=CCCCC1)C(=O)[C@H](CC(=O)N1CCCCC1)C2,-8%,x,x,x,x,x,x,x,x,x,x,x,
Cc1ccc(C2=NN=C(NC(=O)CSc3nncn3C)SC2)cc1,3µM*,-18%,u,3.2µM*,22µM*,8.9µM*,26µM*,x,1.1*,u,4%,u,
CCN1CCN(C(=S)c2ccc(Cl)cc2)CC1,2.1µM*,-21%,u,35µM*,u,2.2µM*,13µM*,i,9.5*,u,1%,2%,TbPYK inh=0.25µM*;TbPYK ADP-Glo=1.6µM*
Cn1c(=O)c2cc(NC(=O)NCc3ccc(Cl)cc3Cl)ccc2n1Cc1ccccc1,-7%,x,x,x,x,x,x,x,x,x,x,x,
